Here are results for 40 compounds from PubChem BioAssay (NCI).

Compounds without any hit were thinned out: in the full panel of roughly 83,000, 20% have a hit.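 Treatment: one concentration, 48 hours, 96-well format. Scoring: percent growth, with anything below 10 considered active.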 Unmarked numbers belong to inactive results. The source made the active and inactive calls.

This test concerns BT-549 breast. Briefly: NCI-60 one-dose screen, 48 h (100 = growth as untreated, 0 = no growth, -100 = all killed). Particulars: 10 µM unless noted. How it is done: Growth inhibition of the BT-549 human tumor cell line is measured as a screen for anti-cancer activity. Cells are grown in 96 well plates and exposed to the test compound for 48 hours. Compounds are tested at a single concentration, which is 10^-5 M for most compounds. The reported endpoint is percent growth (GI% or GIPRCNT), where numbers from 0 - 100% represent growth inhibition, and numbers from -100% - 0 represent cell death. For example, a value of 40 represents 60% growth inhibition. A value of 0 means no net growth occurred over the course of the experiment. A value of -40 indicates 40% of cells at the beginning of the experiment died by the end of the experiment. A value of -100 means all cells are dead at the end of the experiment.
NCI-60 Human Tumor Cell Lines Screen was performed using the standard one-dose NCI protocol, which is described in more detail at https://dtp.cancer.gov/discovery_development/nci-60/default.htm.
Compounds with GIPRCNT values below 10 were considered active. Activity score was based on GIPRCNT using the following formula: […]
Score is 0 for GIPRCNT values of 100 or above, 50 for GIPRCNT values of 0, and 100 for GIPRCNT values of -100.
As to `COc1cc(CN(c2ccc(Cl)cc2)C2OC(=O)c3ccccc32)cc(OC)c1OC` (stereo not given), the growth was 44.8%.
As for `COc1cc(/C=C/C(=O)N2CCC=CC2=O)cc(OC)c1OC`, the growth is 58.3%.
As to `C[C@]12CC[C@@H]3c4ccc(O)c(N)c4CC[C@H]3[C@@H]1CC[C@@H]2O`, the growth is 99.3%.
Under `COc1cc([C@@H]2c3cc4c(cc3C(OC3O[C@@H]5COC(C)O[C@H]5[C@H](O)[C@H]3O)C3COC(=O)[C@@H]32)OCO4)cc(OC)c1O` (stereo not given in full) stands 31.4%; under `O=C1CN(CCN2CC(=O)NC(=O)C2)CC(=O)N1`, 96.6%; under `COc1ccc(Cl)cc1NC(=O)c1cc2c([nH]1)-c1nc(N)sc1CCC2`, 102%.
With `COc1ccc(-c2nnc(NC(=O)CN3CCN(c4cc5c(cc4F)c(=O)c(C(=O)O)cn5C4CC4)CC3)s2)cc1OC`, the growth is 105%.
As for `CC(=O)c1cc2c(c(O)c1C)C(=O)C(=O)c1c(O)cccc1-2`, the growth was -94.4% (active).
As for `O=[N+]([O-])c1ccc(NS(=O)(=O)c2ccccc2)c2ccccc12`, the growth was 37.2%.
In the case of `COc1ccc2c(c1)OC(N(C(C)=O)C(C)=O)=C(C#N)C2c1ccc(F)cc1` (stereo not given), the growth is 38.1%.
On to `CC(=O)n1cc(/C=C2\N=C(c3ccc(Cl)cc3)N(c3ccc(S(=O)(=O)Nc4nccs4)cc3)C2=O)c2ccccc21`, for which the growth is 92.8%.
With `COC(=O)c1ccc(NC(N)=NCC(C)(C)COc2ccc(C(F)(F)F)cc2)nc1`, the growth is 66.5%.
With `CN(C)c1ccc2cc(-c3nc4ccccc4s3)c(N)nc2c1`, the growth is 61.8%.
In the case of `COc1ccc(C2CC(c3cc(Cl)c(C)cc3OC)=NN2c2ccc(S(N)(=O)=O)cc2)cc1OC` (stereo not given), the growth was 83.2%.
Take `O=C(Nc1ccc(-n2cc(-c3ccncc3)c(-c3ccc(O)c(Cl)c3)n2)cc1)Nc1cc(C(F)(F)F)cc(C(F)(F)F)c1`: the growth was 20.4%.
As for `CN(C)c1ccc(/C=N/n2c(-c3cc(F)c(Cl)cc3Cl)nn(CN3CCOCC3)c2=S)cc1`, the growth was 91.3%.
`N#Cc1c(N)nc2c(c1N)C(c1ccc(Cl)cc1)C1=C(CCCC1=O)N2c1sc2c(c1C#N)CCCC2` (stereo not given): the growth was 96.1%.
Turning to `O=C(NOC1OC(CO)C(O)C(O)C1O)Nc1ccccc1` (stereo not given), the growth was 110%.
Regarding `O=c1c(-c2ccc3c(c2)OCO3)coc2c(CO)c(O)ccc12`, the growth was -43% (active).
With `COc1ccccc1S(=O)(=O)Nc1ccc2c3c(cc(-c4cnn(C5CC5)c4)nc13)C(=O)N2C`, the growth is 90%.
For the compound `Cc1cc(Nc2ccc(Cl)c(Cl)c2)nc(N)n1`, the growth is 94.4%.
Under `COc1ccc(C(=O)NC(=O)Nc2ccc3c(c2)NC(=O)/C3=C\c2[nH]c(C)c(C(=O)O)c2C)cc1` stands 89%; under `Cc1ccn2cc(Cc3cc(=O)oc4c3ccc3ccccc34)c(=O)nc2c1`, 99.5%; under `COc1ccc2c(-c3ccc(F)cc3)c(C#N)c(=NC(C)=O)oc2c1`, 29.1%.
In the case of `COc1ccc(C2=NN(C(=O)COc3ccc(Cl)cc3)C(O)(c3cc(F)c(Cl)cc3Cl)C2)cc1` (stereo not given) it was 115%.
Turning to `CCn1cc(/C=C2\Oc3cc(OCC#N)ccc3C2=O)c2cc(OC)ccc21`, the growth is 52.6%.
As to `CC1(C)Cc2c(Br)c(Br)c(Br)c(OCC(O)CN3CCN(c4ccccn4)CC3)c2O1` (stereo not given), the growth was 101%.
With `Nc1ncnc2c1c(-c1ccc(Oc3ccccc3)cc1)nn2C[C@@H]1SSC[C@H]1O`, the growth is 57.9%.
Take `Nc1ccc(S(=O)(=O)Nc2ccnn2-c2ccccc2)cc1`: the growth was 116%.
In the case of `CCC(CC(C)C)Nc1ccc(NC(CC)CC(C)C)cc1` (stereo not given) it was 97.1%; in that of `CCN(CC)c1ccc(C2CC(c3cc(OC)c(OC)c(OC)c3)=NN2)cc1` (stereo not given), -2.69% (active).
`CCCOC(=O)c1ccc([N+](=O)[O-])o1`: the growth was 127%.
In the case of `COc1ccc(-c2nnc(SCC(=O)Nc3ccc(C(=O)/C=C/c4ccc(OC)c(OC)c4)cc3)o2)cc1`, the growth is 113%.
As to `O=S(c1ccccc1)c1ccc2nnnn2n1` (stereo not given), the growth is 98.1%.
In the case of `Cc1ccc2[nH]c3nc4cccnc4c(C)c3c2c1` it was 68.6%; in that of `S=c1n(CNc2ccc(Cl)nn2)nc(-c2cc(Cl)cc(Cl)c2Cl)n1/N=C/c1ccc(Cl)cc1`, 106%.
As for `Nn1c(SCC(=O)Nc2cc(Cl)c(Cl)cc2Cl)nnc1-c1cc(F)c(Cl)cc1Cl`, the growth is 87.4%.
Under `O=C1OC(N(Cc2ccc(Cl)cc2)c2ccccc2)c2ccccc21` (stereo not given) stands 103%.
For the compound `CCC1S/C(=N\N=C(/C)c2cccs2)N(c2ccccc2)C1=O` (stereo not given), the growth was 112%.
Consider `O=C(Nc1ccc(F)cc1)Nc1ccc(Br)c(C(F)(F)F)c1`, for which the growth was 15.5%.
